Reference: the supplement of paper PMC11732987, “Enantioselective OTUD7B fragment discovery through chemoproteomics screening and high-throughput optimisation” (Communications Chemistry, 2025)

Assays:
Experiment in all cases: log2 ratio of Biotin-Ahx-Ub-VS probe labelling (fragment/DMSO); higher = less target engagement (more negative = stronger competition), active = hit call of the paper (q ≤ 0.05, log2 ratio ≤ -1)
Settings in all cases: compound concentration: 200 uM; treatment time: 3 h
USP42 = target: T1, USP42 (UniProt Q9H9J4)
T1 sequence (whole entry): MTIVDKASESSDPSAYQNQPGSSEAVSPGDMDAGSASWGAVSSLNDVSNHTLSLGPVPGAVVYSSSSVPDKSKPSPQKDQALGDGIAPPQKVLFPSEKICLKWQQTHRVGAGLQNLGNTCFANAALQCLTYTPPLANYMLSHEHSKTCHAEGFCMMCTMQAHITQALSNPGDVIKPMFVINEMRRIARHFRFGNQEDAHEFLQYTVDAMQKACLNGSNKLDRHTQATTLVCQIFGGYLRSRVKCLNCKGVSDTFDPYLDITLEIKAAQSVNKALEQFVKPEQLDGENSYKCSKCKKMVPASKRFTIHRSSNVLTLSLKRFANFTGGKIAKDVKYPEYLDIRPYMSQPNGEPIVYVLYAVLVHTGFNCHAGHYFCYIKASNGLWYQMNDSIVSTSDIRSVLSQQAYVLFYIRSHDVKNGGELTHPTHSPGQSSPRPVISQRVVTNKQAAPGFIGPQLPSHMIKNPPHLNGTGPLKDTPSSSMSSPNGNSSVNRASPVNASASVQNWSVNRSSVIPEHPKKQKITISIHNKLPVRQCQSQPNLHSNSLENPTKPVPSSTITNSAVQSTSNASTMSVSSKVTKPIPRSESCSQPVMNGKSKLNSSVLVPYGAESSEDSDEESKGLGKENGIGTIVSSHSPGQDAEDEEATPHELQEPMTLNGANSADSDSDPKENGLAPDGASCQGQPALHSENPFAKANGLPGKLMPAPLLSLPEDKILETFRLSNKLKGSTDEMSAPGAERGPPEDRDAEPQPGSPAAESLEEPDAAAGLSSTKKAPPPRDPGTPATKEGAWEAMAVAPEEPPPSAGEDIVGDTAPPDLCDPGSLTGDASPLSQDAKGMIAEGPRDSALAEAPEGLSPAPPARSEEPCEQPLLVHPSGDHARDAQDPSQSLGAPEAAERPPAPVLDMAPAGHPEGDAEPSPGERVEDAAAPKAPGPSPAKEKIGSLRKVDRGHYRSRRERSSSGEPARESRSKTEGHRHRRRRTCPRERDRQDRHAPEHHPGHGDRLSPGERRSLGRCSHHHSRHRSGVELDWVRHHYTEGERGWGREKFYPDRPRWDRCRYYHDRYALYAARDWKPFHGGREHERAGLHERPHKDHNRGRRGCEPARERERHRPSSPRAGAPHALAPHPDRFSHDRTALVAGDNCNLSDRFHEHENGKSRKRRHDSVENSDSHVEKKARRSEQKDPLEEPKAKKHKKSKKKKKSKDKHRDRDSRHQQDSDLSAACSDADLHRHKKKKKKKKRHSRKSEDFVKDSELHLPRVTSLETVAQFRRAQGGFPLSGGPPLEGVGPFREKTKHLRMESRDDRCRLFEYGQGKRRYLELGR
Method in brief: (§1)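 Fragment (200 µM) or vehicle was incubated for 3 h with triplicate HEK293T lysate samples of 495 µg, which were then treated with Biotin-Ahx-Ub-VS at 0.5 µM final for 1 h. Labelled DUBs were enriched on NeutrAvidin, digested with LysC and trypsin, and analysed by diaPASEF LC-MS/MS. Values are average log2 fragment/vehicle ratios from an unpaired t-test on global-median-normalised Spectronaut label-free quantities, using proteins with ≥2 unique peptides.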

USP46 = USP46 (UniProt P62068)
USP46, sequence (P62068 whole entry): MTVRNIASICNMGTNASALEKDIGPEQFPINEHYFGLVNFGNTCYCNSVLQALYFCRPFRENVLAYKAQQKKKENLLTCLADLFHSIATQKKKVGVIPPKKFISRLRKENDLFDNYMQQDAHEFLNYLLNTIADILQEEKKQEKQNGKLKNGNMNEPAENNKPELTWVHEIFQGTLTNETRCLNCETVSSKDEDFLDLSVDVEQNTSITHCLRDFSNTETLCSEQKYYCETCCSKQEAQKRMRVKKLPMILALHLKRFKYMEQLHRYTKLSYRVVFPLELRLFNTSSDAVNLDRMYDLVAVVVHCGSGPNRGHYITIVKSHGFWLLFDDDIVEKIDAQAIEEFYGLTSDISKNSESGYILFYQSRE
Method in brief: as §1

USP47 = target: T2, USP47 (UniProt Q96K76)
T2 sequence (whole entry): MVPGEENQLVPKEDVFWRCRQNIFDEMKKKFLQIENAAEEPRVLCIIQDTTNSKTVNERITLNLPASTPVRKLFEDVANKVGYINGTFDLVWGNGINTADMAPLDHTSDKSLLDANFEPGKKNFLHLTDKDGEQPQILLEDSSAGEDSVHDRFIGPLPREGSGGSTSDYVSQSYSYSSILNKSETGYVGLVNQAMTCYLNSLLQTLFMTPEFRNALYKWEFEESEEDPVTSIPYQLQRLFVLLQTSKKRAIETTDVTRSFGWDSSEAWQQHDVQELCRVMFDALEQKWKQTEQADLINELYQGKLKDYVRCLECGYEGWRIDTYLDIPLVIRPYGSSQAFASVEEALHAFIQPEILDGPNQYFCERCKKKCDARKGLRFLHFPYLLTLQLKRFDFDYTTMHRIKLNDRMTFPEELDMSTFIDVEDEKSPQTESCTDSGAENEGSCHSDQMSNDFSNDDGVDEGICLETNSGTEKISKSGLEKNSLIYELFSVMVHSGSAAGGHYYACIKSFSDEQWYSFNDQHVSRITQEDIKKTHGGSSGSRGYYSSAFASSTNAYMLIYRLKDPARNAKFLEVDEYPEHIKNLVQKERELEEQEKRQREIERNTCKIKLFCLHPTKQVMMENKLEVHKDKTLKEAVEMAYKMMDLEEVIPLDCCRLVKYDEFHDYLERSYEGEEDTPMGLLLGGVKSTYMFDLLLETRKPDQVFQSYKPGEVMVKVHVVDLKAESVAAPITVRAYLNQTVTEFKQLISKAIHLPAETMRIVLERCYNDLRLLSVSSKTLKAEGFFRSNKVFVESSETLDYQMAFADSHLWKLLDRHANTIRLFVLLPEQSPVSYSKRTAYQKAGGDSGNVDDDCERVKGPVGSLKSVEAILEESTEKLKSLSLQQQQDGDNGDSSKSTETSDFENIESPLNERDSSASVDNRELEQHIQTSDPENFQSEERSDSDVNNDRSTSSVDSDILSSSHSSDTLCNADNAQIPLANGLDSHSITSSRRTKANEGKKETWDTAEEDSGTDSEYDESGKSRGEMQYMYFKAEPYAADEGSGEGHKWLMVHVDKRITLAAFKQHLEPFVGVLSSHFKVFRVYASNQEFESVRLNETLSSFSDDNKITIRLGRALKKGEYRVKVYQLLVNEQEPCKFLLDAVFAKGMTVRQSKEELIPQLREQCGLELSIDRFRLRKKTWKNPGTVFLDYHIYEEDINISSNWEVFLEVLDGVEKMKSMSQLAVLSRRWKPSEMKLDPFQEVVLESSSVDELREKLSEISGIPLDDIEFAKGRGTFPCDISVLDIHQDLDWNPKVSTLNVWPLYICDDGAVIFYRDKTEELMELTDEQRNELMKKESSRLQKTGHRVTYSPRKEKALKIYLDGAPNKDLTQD
Method in brief: as §1

USP48 = target: T3, USP48 (UniProt Q86UV5)
T3 sequence (whole entry): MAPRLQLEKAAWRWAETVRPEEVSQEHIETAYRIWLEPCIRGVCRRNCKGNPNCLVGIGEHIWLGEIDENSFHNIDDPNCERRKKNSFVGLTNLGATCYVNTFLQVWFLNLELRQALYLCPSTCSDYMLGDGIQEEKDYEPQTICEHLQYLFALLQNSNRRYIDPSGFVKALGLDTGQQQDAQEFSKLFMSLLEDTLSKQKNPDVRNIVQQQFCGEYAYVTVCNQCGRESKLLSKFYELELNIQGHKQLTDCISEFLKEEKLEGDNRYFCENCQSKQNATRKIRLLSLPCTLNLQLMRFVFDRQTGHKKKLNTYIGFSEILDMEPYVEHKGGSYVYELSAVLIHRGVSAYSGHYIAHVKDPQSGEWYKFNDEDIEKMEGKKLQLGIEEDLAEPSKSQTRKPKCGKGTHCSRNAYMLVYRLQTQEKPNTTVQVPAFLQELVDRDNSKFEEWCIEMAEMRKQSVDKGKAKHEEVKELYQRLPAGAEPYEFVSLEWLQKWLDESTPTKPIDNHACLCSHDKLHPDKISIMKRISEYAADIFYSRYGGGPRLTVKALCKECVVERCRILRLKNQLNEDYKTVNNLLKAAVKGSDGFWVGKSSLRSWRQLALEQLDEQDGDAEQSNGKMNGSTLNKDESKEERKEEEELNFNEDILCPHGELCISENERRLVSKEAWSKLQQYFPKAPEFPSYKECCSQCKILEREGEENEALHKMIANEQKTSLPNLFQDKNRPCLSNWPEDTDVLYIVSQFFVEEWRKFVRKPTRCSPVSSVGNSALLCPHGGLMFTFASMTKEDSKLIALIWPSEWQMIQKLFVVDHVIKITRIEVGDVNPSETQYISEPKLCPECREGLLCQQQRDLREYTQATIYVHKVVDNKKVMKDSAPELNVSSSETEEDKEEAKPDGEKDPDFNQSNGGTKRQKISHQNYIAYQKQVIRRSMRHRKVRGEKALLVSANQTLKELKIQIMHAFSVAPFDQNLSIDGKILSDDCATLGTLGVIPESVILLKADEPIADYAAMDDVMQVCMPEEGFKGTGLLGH
Method in brief: as §1

USP5 = target: T4, USP5 (UniProt P45974)
T4 sequence (whole entry): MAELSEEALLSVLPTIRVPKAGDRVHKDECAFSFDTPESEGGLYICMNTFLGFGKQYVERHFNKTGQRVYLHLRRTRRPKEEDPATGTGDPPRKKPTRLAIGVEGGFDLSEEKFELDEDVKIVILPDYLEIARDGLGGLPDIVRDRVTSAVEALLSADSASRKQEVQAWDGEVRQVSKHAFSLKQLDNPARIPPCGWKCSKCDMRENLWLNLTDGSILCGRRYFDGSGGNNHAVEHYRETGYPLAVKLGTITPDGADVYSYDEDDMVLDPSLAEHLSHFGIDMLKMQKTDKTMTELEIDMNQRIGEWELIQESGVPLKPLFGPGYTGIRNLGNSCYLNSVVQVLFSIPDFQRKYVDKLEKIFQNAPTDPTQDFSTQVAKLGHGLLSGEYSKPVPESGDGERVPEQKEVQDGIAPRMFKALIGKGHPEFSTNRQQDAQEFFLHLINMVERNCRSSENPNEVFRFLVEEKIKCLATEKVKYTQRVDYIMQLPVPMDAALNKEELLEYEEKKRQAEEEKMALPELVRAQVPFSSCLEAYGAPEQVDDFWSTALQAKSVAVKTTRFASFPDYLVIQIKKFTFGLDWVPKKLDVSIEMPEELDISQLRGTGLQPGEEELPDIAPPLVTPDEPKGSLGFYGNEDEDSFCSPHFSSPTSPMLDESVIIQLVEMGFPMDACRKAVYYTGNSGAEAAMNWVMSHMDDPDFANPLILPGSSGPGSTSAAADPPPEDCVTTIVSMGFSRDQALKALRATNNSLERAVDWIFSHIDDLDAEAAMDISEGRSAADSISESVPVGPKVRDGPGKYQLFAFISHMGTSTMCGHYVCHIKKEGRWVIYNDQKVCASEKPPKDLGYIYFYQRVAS
Method in brief: as §1

USP54 = USP54 (UniProt Q70EL1)
USP54, sequence (Q70EL1 whole entry): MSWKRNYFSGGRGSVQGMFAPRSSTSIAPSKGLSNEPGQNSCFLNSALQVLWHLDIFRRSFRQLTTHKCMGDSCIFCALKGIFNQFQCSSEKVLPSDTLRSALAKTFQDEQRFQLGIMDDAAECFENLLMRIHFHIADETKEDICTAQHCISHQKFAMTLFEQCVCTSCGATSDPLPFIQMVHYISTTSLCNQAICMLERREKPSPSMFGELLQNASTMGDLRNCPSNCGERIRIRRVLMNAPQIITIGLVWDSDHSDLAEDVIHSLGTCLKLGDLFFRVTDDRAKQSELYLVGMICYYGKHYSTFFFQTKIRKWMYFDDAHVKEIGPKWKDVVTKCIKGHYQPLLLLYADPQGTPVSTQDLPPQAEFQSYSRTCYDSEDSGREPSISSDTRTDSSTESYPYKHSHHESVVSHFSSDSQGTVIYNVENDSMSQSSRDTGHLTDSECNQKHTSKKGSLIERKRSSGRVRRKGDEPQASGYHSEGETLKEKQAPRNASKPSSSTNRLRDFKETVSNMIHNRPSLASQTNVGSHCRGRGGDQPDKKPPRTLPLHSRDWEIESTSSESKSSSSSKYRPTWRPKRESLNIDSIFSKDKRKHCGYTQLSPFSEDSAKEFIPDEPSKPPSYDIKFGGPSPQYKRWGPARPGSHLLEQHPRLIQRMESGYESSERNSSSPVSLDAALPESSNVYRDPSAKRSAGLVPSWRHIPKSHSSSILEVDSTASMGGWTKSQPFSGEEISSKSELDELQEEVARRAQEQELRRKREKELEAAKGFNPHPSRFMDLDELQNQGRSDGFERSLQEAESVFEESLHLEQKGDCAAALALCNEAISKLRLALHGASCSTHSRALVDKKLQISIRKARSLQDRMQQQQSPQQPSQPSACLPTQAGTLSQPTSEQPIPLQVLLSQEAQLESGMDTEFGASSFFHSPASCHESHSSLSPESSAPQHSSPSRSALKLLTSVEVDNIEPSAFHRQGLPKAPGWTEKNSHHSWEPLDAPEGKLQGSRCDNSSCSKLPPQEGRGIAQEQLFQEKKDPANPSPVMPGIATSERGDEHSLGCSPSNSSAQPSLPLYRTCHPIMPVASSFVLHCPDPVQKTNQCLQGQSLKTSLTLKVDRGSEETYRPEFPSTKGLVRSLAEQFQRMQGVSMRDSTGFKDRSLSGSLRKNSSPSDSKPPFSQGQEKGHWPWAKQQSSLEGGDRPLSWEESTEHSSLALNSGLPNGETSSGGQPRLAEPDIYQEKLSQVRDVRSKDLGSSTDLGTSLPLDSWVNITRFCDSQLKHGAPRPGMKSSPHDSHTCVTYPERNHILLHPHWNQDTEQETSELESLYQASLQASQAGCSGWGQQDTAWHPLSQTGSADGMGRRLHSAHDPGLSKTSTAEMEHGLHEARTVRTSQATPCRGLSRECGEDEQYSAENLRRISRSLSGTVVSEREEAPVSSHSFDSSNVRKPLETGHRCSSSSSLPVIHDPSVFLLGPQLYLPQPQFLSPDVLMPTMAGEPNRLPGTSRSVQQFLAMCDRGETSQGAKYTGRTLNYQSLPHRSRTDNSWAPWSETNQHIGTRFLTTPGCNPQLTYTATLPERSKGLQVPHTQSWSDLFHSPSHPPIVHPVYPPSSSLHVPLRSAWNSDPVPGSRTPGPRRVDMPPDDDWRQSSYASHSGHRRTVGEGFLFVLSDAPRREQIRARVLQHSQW
Method in brief: as §1

USP7 = USP7 (UniProt Q93009)
USP7, sequence (Q93009 whole entry, looked up): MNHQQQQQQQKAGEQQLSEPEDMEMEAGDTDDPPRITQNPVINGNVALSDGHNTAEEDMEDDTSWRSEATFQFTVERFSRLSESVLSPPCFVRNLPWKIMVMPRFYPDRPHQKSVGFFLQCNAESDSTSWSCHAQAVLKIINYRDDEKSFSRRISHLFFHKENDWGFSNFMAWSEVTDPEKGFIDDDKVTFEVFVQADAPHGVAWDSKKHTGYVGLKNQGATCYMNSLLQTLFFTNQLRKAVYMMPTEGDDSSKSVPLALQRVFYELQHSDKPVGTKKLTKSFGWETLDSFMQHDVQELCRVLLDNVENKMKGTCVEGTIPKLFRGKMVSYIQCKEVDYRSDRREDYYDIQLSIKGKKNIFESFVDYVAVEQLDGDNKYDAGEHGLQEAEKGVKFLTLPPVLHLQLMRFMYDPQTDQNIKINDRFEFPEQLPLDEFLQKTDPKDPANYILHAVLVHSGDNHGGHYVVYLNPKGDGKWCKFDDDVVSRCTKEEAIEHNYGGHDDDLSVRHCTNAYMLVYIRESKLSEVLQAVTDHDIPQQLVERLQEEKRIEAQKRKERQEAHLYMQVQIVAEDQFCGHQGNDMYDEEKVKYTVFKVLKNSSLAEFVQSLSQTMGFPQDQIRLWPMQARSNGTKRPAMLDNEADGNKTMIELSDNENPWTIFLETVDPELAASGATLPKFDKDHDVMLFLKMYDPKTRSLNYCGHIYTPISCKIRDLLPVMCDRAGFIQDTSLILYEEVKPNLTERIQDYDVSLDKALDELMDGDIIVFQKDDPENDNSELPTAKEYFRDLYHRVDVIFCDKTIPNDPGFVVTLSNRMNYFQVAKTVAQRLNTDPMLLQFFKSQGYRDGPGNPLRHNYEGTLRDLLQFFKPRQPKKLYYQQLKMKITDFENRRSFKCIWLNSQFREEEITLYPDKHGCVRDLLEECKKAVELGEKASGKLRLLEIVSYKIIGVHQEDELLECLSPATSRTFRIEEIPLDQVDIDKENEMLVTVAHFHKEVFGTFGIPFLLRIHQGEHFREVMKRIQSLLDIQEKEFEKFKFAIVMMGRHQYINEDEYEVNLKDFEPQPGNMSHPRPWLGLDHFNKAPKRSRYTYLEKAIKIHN
Method in brief: as §1

USP8 = target: T5, USP8 (UniProt P40818)
T5 sequence (whole entry): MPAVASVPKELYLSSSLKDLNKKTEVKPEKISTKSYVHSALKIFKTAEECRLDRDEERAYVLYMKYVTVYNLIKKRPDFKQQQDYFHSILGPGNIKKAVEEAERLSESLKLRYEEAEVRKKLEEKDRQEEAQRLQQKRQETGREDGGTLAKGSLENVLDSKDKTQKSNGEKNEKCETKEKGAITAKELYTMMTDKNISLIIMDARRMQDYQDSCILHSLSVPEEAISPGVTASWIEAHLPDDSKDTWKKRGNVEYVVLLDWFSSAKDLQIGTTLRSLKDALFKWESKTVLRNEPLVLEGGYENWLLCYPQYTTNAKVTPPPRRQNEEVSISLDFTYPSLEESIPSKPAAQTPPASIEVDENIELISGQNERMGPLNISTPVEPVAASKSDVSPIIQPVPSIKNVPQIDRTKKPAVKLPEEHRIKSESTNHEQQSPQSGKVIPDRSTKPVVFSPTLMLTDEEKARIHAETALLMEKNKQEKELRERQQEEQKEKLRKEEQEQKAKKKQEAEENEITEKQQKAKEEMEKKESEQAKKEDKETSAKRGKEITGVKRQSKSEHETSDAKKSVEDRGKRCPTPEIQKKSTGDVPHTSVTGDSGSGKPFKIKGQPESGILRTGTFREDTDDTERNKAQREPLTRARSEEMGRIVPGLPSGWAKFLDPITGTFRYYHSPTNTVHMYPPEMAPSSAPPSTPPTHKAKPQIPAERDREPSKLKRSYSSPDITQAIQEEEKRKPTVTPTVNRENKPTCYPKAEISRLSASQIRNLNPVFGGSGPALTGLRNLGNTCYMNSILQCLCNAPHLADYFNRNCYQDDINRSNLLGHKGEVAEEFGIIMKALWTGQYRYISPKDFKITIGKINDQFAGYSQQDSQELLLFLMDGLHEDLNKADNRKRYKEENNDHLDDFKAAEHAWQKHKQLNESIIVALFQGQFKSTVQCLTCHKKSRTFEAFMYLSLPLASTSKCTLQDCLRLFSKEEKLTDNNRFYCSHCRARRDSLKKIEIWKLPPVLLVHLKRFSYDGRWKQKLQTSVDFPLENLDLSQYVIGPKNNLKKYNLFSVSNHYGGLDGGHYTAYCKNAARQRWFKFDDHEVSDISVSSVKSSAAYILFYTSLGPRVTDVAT
Method in brief: as §1

Measured: log2 ratio of Biotin-Ahx-Ub-VS probe labelling

O=C(CCl)N1CCN(C(=O)Nc2ccccc2)CC1
inactive: USP42 0.532 | USP46 -0.0442 | USP47 -0.216 | USP48 -0.158 | USP5 0.398 | USP54 0.404 | USP7 -0.132 | USP8 0.0931
